# Most compounds without a hit are left out; they make up all but 0.82% or so of the library.
# RTF Ca sens inh: cardiac RTF calcium desensitization. P19429+P45379. IANBD-labeled cardiac RTF, Ca2+ fluorescence. inhibition, % at 7.15 µM. hit rate 0.12% among 340,000;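 active = inhibition above the mean inhibition of all tested compounds plus 3 SD, cut at about 17% in these data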;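 note: assay run at fixed EC70 calcium of 1.6 mM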
# cardiac RTF act: cardiac RTF calcium sensitization; IANBD-labeled TnC RTF fluorescence at EC20 calcium; 0% EC20 calcium, 100% full calcium; P19429+P45379; hit rate 0.24% among 340,000; AID 493008; activation, % at 7.2 µM;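 active = activation above the mean over all tested compounds plus 3 SD, cut at about 30% in these data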;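 note: rise in fluorescence read as greater calcium sensitivity of cardiac thin filaments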
# LANA DNA inh: blocks KSHV LANA C-terminal domain binding to DNA | inhibition, % at 9 µM | AID 504423 | MBP-C-LANA/FAM-LBS DNA binding, fluorescence polarization | hit rate 0.078% among 340,000;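 active = highest replicate inhibition at or above 60% at 9 µM, even if other replicates fall short; inactive = all replicates below 60% inhibition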;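 note: 0% = neutral control wells and 100% = 4 µM acridine orange control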
# Keap1-Nrf2 PPI: Keap1-Nrf2 (human) interaction inhibition. Q14145. Keap1 Kelch-Nrf2 peptide fluorescence polarization, 1536-well. inhibition, % at 9.4 µM. hit rate 0.15% among 340,000. AID 504523; in the data active = inhibition above about 12%;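 note: human Keap1 Kelch domain with fluorescein labeled Nrf2 9mer peptide probe; 0% = neutral control wells and 100% = peptide positive control; higher means more block of Keap1 binding to Nrf2 peptide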
# eLon inh: E. coli protease La inhibition; inhibition, % at 7.94 µM; hit rate 0.42% among 360,000; purified E. coli Lon protease, fluorescence polarization; P0A9M0; AID 602123; in the data active = inhibition above about 13%, passing the limit was not always enough;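 note: 0% = enzyme with probe and DMSO and 100% = no enzyme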
# Keap1 Kelch bind: binds and thermally shifts human Keap1 Kelch domain. AID 651823. shares compounds with Keap1-Nrf2 PPI. hit rate 8% among 400. max delta Tm, degrees C. Keap1 Kelch thermal shift, delta Tm; stronger effect = higher value; in the data active = max delta Tm above about 0.48 degrees C
# Sypro dye melt: dye artifact in Keap1 thermal shift counter-screen. shares compounds with Keap1-Nrf2 PPI. Sypro Orange dye-only thermal melt, no protein, delta Tm; top dose 26 µM. delta Tm, degrees C (concentration not given with the values). 140 tested, under 10 active. AID 651858;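 active = at highest dose tested, delta Tm positive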
# eLon confirm: confirmation of E. coli Lon protease inhibitors; hit rate 31% among 1,400; purified E. coli Lon, fluorescence polarization; inhibition, % at 7.94 µM; shares compounds with eLon inh; in the data active = inhibition above about 16%;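 note: 0% = enzyme with probe and DMSO and 100% = no enzyme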
# Active calls of the source: *; i = inactive; nt = no result given; + = active, no number.
SMILES,RTF Ca sens inh,cardiac RTF act,LANA DNA inh,Keap1-Nrf2 PPI,eLon inh,Keap1 Kelch bind,others
CC1CCc2c(nc3nc[nH]n3c2=O)C1 (stereo not given),8,-4,2,-2,-1,nt,
C[C@H](NC(=O)[C@@H]1CCCN1C(=O)[C@@H]1CCCN1)c1ccccc1,nt,nt,nt,nt,1,nt,
COc1ccc(OCCCC(=O)OCC(=O)N2CCN(S(=O)(=O)c3ccc(C)cc3C)CC2)cc1,-5,2,-1,-3,-6,nt,
CCCCOc1ccc(/C=C2/Sc3ccccc3C2=O)cc1,0,6,0,13*,-16,-0.12,
N#C/C(=C/c1ccc(C(=O)O)cc1)C(=O)NCc1ccccc1,-3,-1,0,1,7,nt,
CC[C@@]1(O)C(=O)OCc2c1cc1n(c2=O)Cc2cc3c(CN(C)C)c(O)ccc3nc2-1,-222,221*,131*,78*,+,-0.08,eLon confirm=+
O=c1[nH]c2c(s1)C=Nc1ccccc1N2,-100,78*,54,38*,114*,-0.04,Sypro dye melt=-20;eLon confirm=149*
COc1ccc(N=Nc2nc3cc(Br)c(Br)cc3n2C)c(OC)c1,-42,47*,24,13*,163*,0.04,eLon confirm=128*
N=C1/C(=C/c2cccn2Cc2ccc(F)cc2)C(=O)N=C2SC=CN12,-6,7,2,-7,11,nt,
CC1(C)CC(=O)C2=C(C1)OC(N)=C(C#N)C2c1cc2c(cc1[N+](=O)[O-])OCO2 (stereo not given),-14,10,22,15*,104*,-0.01,Sypro dye melt=-21;eLon confirm=80*
Cc1cc(C(=O)CSc2nnc(-c3ccccc3)n2C)c(C)n1C,1,5,-1,-1,5,nt,
CC1CN(C2=Nc3cccc4cccc2c34)CC(C)O1 (stereo not given),-17,14,-5,-2,28*,nt,eLon confirm=14
CCN1CCN(S(=O)(=O)c2ccc(Cl)c(C(=O)NC3CCCCC3)c2)CC1,-9,-3,2,-4,13,nt,
O=C1c2ccccc2C(c2nnnn2-c2ccc3c(c2)OCCO3)N1CCc1ccccc1F (stereo not given),nt,nt,nt,nt,-3,nt,
CCC1(c2ccccc2)NC(=O)N(CC(=O)Nc2ccc(OC)nc2)C1=O (stereo not given),-80,61*,88*,61*,112*,-0.12,eLon confirm=105*
COc1ccc(C(=O)c2ccsc2N)cc1,-49,65*,57,14*,90*,-0.04,eLon confirm=6
O=[N+]([O-])C1C(c2ccccc2)C12c1ccccc1-c1ccccc12 (stereo not given),nt,nt,nt,nt,5,nt,
Cc1ccc2c(c1)c(N=Nc1cccc(C(=O)O)c1)c(O)n2C,4,-5,-2,-4,0,nt,
O=C(O)c1ccc(N2C(=O)CSC2=S)cc1,0,4,0,-2,-3,nt,
COc1cccc(C2=CC(c3cccs3)n3nnnc3N2)c1 (stereo not given),-24,6,32,15*,35*,-0.13,eLon confirm=10
Cc1ccc2c(c1)c1c(n2CC(O)CNC(CO)(CO)CO)CCCC1 (stereo not given),-10,0,2,4,5,nt,
Cc1oc2cc(O)ccc2c(=O)c1-c1nncn1-c1ccccc1,-32,13,49,25*,34*,0.11,Sypro dye melt=-22;eLon confirm=51*
CCc1cc(C(=O)c2ccc(OC)cc2)c(N)s1,nt,nt,10,26*,-9,-0.18,
CCOC(=O)C1=C(CSc2nc3c(cc2C#N)CN(C)CC3)OC(N)=C(C#N)C1c1ccc(Cl)cc1 (stereo not given),-13,5,3,-6,-20,nt,
CCc1nc2ccc(C(=O)NCCCn3ccnc3)cn2c1N(C)Cc1ccc(N(C)C)cc1,nt,nt,nt,nt,-4,nt,
Cc1n[nH]c(C)c1N1C(=O)c2cccc3c(N4CCCCCC4)ccc(c23)C1=O,-391,317*,42,16*,69*,-0.13,eLon confirm=-48
O=c1c(-c2cc3ccccc3o2)[n+]([O-])c2ccccc2n1OCc1ccccn1,-6,2,15,36*,20*,-0.07,Sypro dye melt=-32;eLon confirm=8
CCN1CC=C2C(C1)C(c1ccc(Cl)s1)C(C#N)=C(N)C2(C#N)C#N (stereo not given),-27,30*,36,21*,81*,-0.04,eLon confirm=0
CCCCN(C(=O)c1ccc(N2C(=O)c3ccccc3C2=O)cc1)c1c(N)n(CC(C)C)c(=O)[nH]c1=O,-2,-5,-1,-1,0,nt,

# From PubChem
